The supplement of paper PMC6853941
Unmarked numbers belong to inactive results.

system: MCF10A; assay: perturbation Mahalanobis distance of morphological profile vs DMSO controls (Mahalanobis distance (SD units)); higher = stronger morphological change, active = 7 or more; conditions: screen batch: Batch1_Mahalanobis_Distance; 72 h
Protocol: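 MCF10A cells were seeded onto drugs dispensed acoustically into 384-well plates, using one dose per drug chosen from its human peak plasma concentration, and incubated for 72 h at 37 °C. Cells were stained for DNA, tubulin and mitochondria and imaged; 78 CellProfiler features were extracted, plate-normalised and compared with DMSO wells.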

Q: Which “perturbation Mahalanobis distance” value does the source give for `CCN(CC)CCCC(C)Nc1ccnc2cc(Cl)ccc12` (stereo unspecified) [Chloroquine] (4.7 µM) here?
A: 2.4

Q: Which “perturbation Mahalanobis distance” value does the source give for `Cc1cc2cc3c(C)cc(=O)oc3c(C)c2o1` [Trioxsalen] (0.07 µM) here?
A: 2.32

Q: Which “perturbation Mahalanobis distance” value does the source give for `OC(c1cc(C(F)(F)F)nc2c(C(F)(F)F)cccc12)C1CCCCN1` (stereo unspecified) [Mefloquine] (23.8 µM) here?
A: 13.3 (active)

Q: `CC(=O)Nc1nnc(S(N)(=O)=O)s1` [Acetazolamide] (90 µM) was tested. Which “perturbation Mahalanobis distance” value did it give?
A: 3.52

Q: How did the “perturbation Mahalanobis distance” value turn out when `Nc1ccn([C@@H]2O[C@H](CO)[C@@H](O)[C@@H]2O)c(=O)n1` [Cytarabine] (10.3 µM) was run?
A: 12.2 (active)

Q: Which “perturbation Mahalanobis distance” value does the source give for `CNNCc1ccc(C(=O)NC(C)C)cc1` [Procarbazine] (13.6 µM) here?
A: 2.07

Q: With `CCCCNc1cc(C(=O)O)cc(S(N)(=O)=O)c1Oc1ccccc1` [Bumetanide] (1 µM) as the compound, how does the “perturbation Mahalanobis distance” value read?
A: 3.62

Q: `CNS(=O)(=O)Cc1ccc2[nH]cc(CCN(C)C)c2c1` [Sumatriptan] (1 µM) was tested. Which “perturbation Mahalanobis distance” value did it give?
A: 1.95

Q: For `C[C@@H]1CCC2[C@@H](C)[C@@H](O)O[C@@H]3OC4(C)CC[C@@H]1[C@@]23OO4` (stereo partly specified) [Dihydroartemisinin] (13.2 µM), which “perturbation Mahalanobis distance” value is on record?
A: 10.7 (active)

Q: For `CN1C[C@H]2c3ccccc3Oc3ccc(Cl)cc3[C@@H]2C1` [Asenapine] (0.07 µM), which “perturbation Mahalanobis distance” value is on record?
A: 2.56

Q: For `CNC[C@H](O)c1ccc(O)c(O)c1` [Epinephrine] (27.3 µM), which “perturbation Mahalanobis distance” value is on record?
A: 2.67

Q: With `C[C@@H](NCCCc1cccc(C(F)(F)F)c1)c1cccc2ccccc12` [Cinacalcet] (0.4 µM) as the compound, how does the “perturbation Mahalanobis distance” value read?
A: 2.7

Q: With `Cc1cn[nH]c1` [Fomepizole] (299.6 µM) as the compound, how does the “perturbation Mahalanobis distance” value read?
A: 2.14

Q: Which “perturbation Mahalanobis distance” value does the source give for `CCOC(=O)C1=C[C@@H](OC(CC)CC)[C@H](NC(C)=O)[C@@H](N)C1` [Oseltamivir] (1 µM) here?
A: 2.31

Q: `CN(Cc1cnc2nc(N)nc(N)c2n1)c1ccc(C(=O)N[C@@H](CCC(=O)O)C(=O)O)cc1` [Methotrexate] (0.44 µM) was tested. Which “perturbation Mahalanobis distance” value did it give?
A: 9.23 (active)

Q: For `O=c1[nH]cc(F)c(=O)[nH]1` [5-Fluorouracil] (2.5 µM), which “perturbation Mahalanobis distance” value is on record?
A: 7.34 (active)

Q: For `CO/N=C(\C(=O)N[C@@H]1C(=O)N2C(C(=O)O)=C(CSc3nnnn3C)CS[C@H]12)c1csc(N)n1` [Cefmenoxime] (183.8 µM), which “perturbation Mahalanobis distance” value is on record?
A: 3.87

Q: With `O=C1Nc2ccc(Cl)cc2[C@@](C#CC2CC2)(C(F)(F)F)O1` [Efavirenz] (28.8 µM) as the compound, how does the “perturbation Mahalanobis distance” value read?
A: 3.91

Q: For `CCCN[C@H]1CCc2nc(N)sc2C1` [Pramipexole] (0.15 µM), which “perturbation Mahalanobis distance” value is on record?
A: 2.79

Q: `CCCc1cc(=O)[nH]c(=S)[nH]1` [Propylthiouracil] (90 µM) was tested. Which “perturbation Mahalanobis distance” value did it give?
A: 2.49

same assay, conditions: screen batch: Batch2_Mahalanobis_Distance; 72 h

Q: Which “perturbation Mahalanobis distance” value does the source give for `CCN(CC)CCCC(C)Nc1ccnc2cc(Cl)ccc12` (stereo unspecified) [Chloroquine] (4.7 µM) here?
A: 2.82

Q: With `Cc1cc2cc3c(C)cc(=O)oc3c(C)c2o1` [Trioxsalen] (0.07 µM) as the compound, how does the “perturbation Mahalanobis distance” value read?
A: 2.45

Q: For `OC(c1cc(C(F)(F)F)nc2c(C(F)(F)F)cccc12)C1CCCCN1` (stereo unspecified) [Mefloquine] (23.8 µM), which “perturbation Mahalanobis distance” value is on record?
A: 17.1 (active)

Q: Which “perturbation Mahalanobis distance” value does the source give for `CC(=O)Nc1nnc(S(N)(=O)=O)s1` [Acetazolamide] (90 µM) here?
A: 2.44

Q: For `Nc1ccn([C@@H]2O[C@H](CO)[C@@H](O)[C@@H]2O)c(=O)n1` [Cytarabine] (10.3 µM), which “perturbation Mahalanobis distance” value is on record?
A: 17.9 (active)

Q: With `CNNCc1ccc(C(=O)NC(C)C)cc1` [Procarbazine] (13.6 µM) as the compound, how does the “perturbation Mahalanobis distance” value read?
A: 2.28

Q: With `CCCCNc1cc(C(=O)O)cc(S(N)(=O)=O)c1Oc1ccccc1` [Bumetanide] (1 µM) as the compound, how does the “perturbation Mahalanobis distance” value read?
A: 2.57

Q: `CNS(=O)(=O)Cc1ccc2[nH]cc(CCN(C)C)c2c1` [Sumatriptan] (1 µM) was tested. Which “perturbation Mahalanobis distance” value did it give?
A: 3.35

Q: How did the “perturbation Mahalanobis distance” value turn out when `C[C@@H]1CCC2[C@@H](C)[C@@H](O)O[C@@H]3OC4(C)CC[C@@H]1[C@@]23OO4` (stereo partly specified) [Dihydroartemisinin] (13.2 µM) was run?
A: 16.7 (active)

Q: With `CN1C[C@H]2c3ccccc3Oc3ccc(Cl)cc3[C@@H]2C1` [Asenapine] (0.07 µM) as the compound, how does the “perturbation Mahalanobis distance” value read?
A: 2.47

Q: `O=C(Nc1ccc([N+](=O)[O-])cc1Cl)c1cc(Cl)ccc1O` [Niclosamide] (5.3 µM) was tested. Which “perturbation Mahalanobis distance” value did it give?
A: 5.7

Q: How did the “perturbation Mahalanobis distance” value turn out when `CNC[C@H](O)c1ccc(O)c(O)c1` [Epinephrine] (27.3 µM) was run?
A: 2.89

Q: How did the “perturbation Mahalanobis distance” value turn out when `C[C@@H](NCCCc1cccc(C(F)(F)F)c1)c1cccc2ccccc12` [Cinacalcet] (0.4 µM) was run?
A: 2.58

Q: Which “perturbation Mahalanobis distance” value does the source give for `Cc1cn[nH]c1` [Fomepizole] (299.6 µM) here?
A: 3.81

Q: `CCOC(=O)C1=C[C@@H](OC(CC)CC)[C@H](NC(C)=O)[C@@H](N)C1` [Oseltamivir] (1 µM) was tested. Which “perturbation Mahalanobis distance” value did it give?
A: 1.77

Q: For `CN(Cc1cnc2nc(N)nc(N)c2n1)c1ccc(C(=O)N[C@@H](CCC(=O)O)C(=O)O)cc1` [Methotrexate] (0.44 µM), which “perturbation Mahalanobis distance” value is on record?
A: 17.5 (active)

Q: How did the “perturbation Mahalanobis distance” value turn out when `O=c1[nH]cc(F)c(=O)[nH]1` [5-Fluorouracil] (2.5 µM) was run?
A: 16.5 (active)

Q: For `CO/N=C(\C(=O)N[C@@H]1C(=O)N2C(C(=O)O)=C(CSc3nnnn3C)CS[C@H]12)c1csc(N)n1` [Cefmenoxime] (183.8 µM), which “perturbation Mahalanobis distance” value is on record?
A: 4.1

Q: Which “perturbation Mahalanobis distance” value does the source give for `O=C1Nc2ccc(Cl)cc2[C@@](C#CC2CC2)(C(F)(F)F)O1` [Efavirenz] (28.8 µM) here?
A: 4.25

Q: For `CCCN[C@H]1CCc2nc(N)sc2C1` [Pramipexole] (0.15 µM), which “perturbation Mahalanobis distance” value is on record?
A: 2.65

Q: With `CCCc1cc(=O)[nH]c(=S)[nH]1` [Propylthiouracil] (90 µM) as the compound, how does the “perturbation Mahalanobis distance” value read?
A: 2.52
